# Values joined by “and” are separate entries in the source; they are usually repeats but may differ in a detail not shown here. Identical values can stand only once. Values without a mark were called inactive. Results filed as inconclusive are left out. Entries that show only a call come without a potency. Active and inactive are the calls of the source. The call rests on the fitted dose curve; in most records, active means well fitted curve in the direction sought with a large enough effect; inconclusive means small, poorly fitted or top-dose-only effect, or another doubt; inactive means no such curve, though single readings can be large; an effect the other way counts as inactive or inconclusive. Peptide text beside a SMILES is read from it.
# Key:
# [1] = Cellular Toxicity (caspase-3) HepG2 (AID 654);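 further: cells exposed to compound for 16 hours before reading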
# In short: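 Luminescent Caspase-Glo 3/7 readout after 16 hr compound exposure of human hepatocellular carcinoma HepG2 cells at 37 °C; qHTS concentration-response, normalized DMSO = 0%, 100 uM tamoxifen = 100%; AC50 by standard Hill equation.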
# [2] = Cellular Toxicity (caspase-3) Jurkat (AID 655);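 further: cells exposed to compound for 16 h at 37 °C before reading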; further: potency means the concentration at half of the fitted maximal effect
# In short: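 Jurkat cells (5000/well) in complete medium were treated with compounds for 16 hr at 37 °C, then Caspase-Glo 3/7 luminescence was read after 20 min at room temperature. Data normalized to DMSO (basal) and 100 uM tamoxifen (100%); AC50 from Hill fit.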
# [3] = Cellular Toxicity (caspase-3) HUV-EC-C (AID 656)
# In short: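 HUV-EC-C endothelial cells, 1000/well, were pre-incubated 5 hr at 37°C, then exposed to compounds for 16 hr at 37°C. Caspase-Glo 3/7 luminescence was read after 20 min at room temperature. AC50 came from Hill fits, normalized to DMSO and 100 uM tamoxifen.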
# [4] = Cellular Toxicity (caspase-3) SHSY5Y (AID 657)
# In short: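 SH-SY5Y human neuroblastoma cells (1500/well) were treated with compounds for 16 h at 37 °C, then Caspase-Glo 3/7 luminescence was read after 1 h at room temperature. Data normalized to DMSO and 10 uM staurosporine; AC50 from Hill fits.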
# [5] = Cellular Toxicity (caspase-3) BJ (AID 658)
# In short: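 Caspase-Glo 3/7 luminescence, read 1 hr after reagent at room temperature, in normal BJ fibroblasts exposed 16 hours at 37 °C. AC50 values from Hill-equation concentration-response, scaled between DMSO basal and 10 uM staurosporine as 100%.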
# [6] = Cellular Toxicity (caspase-3) MRC-5 (AID 659)
# In short: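 Luminescent Caspase-Glo 3/7 read-out (1 h, room temperature) after a 16 h, 37 °C compound exposure of MRC-5 lung fibroblasts at 1500 cells/well. Concentration-response AC50 from Hill equation; 0% DMSO, 100% 10 uM staurosporine.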
# [7] = Cellular Toxicity (caspase-3) Mesangial (AID 660);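 further: combined caspase 3 and 7 activity read by Caspase-Glo luminescence; cells exposed to compound for 16 h before the caspase read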
# In short: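 Luminescent Caspase-Glo 3/7 readout (aminoluciferin substrate cleavage, 20 min RT) after 16 h compound exposure at 37 °C of normal human mesangial cells. Signal increase normalized between DMSO basal and 100 uM tamoxifen; Hill-equation AC50.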
# [8] = Cellular Toxicity (caspase-3) SK-N-SH (AID 661)
# In short: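 Luminescent Caspase-Glo 3/7 read-out after 16 hr compound exposure of SK-N-SH neuroblastoma cells at 37 °C. Signal increase normalized to DMSO (basal) and 10 uM staurosporine (100%); AC50 from Hill equation fits of qHTS concentration-response data.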
# [9] = Cellular Toxicity (caspase-3) H-4-II-E (AID 663);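 further: cells exposed to compound for 16 hr before readout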
# In short: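 Caspase 3/7 activation measured by luminescent aminoluciferin substrate cleavage after 16 hr compound treatment of H-4-II-E cells in complete medium. Increase normalized between DMSO (basal) and 100 uM tamoxifen (100%); Hill-equation AC50 from concentration-response.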
# [10] = Cellular Toxicity (caspase-3) Hek293 (AID 664); settings: HEK293 caspase-3 activation, DMSO = 0%, 100 µM tamoxifen = 100%; at 92.2 µM (top of the series);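 further: cells exposed to compound for 16 h at 37 °C before readout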
# In short: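 Luminescent Caspase-Glo 3/7 readout (aminoluciferin release) in HEK293 cells after 16 h compound treatment, 37 °C. Normalization: DMSO = basal, 100 uM tamoxifen = 100% stimulation. Concentration-response fitted with standard Hill equation for AC50.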
SMILES,outcome [1],Potency [2],outcome [3],outcome [4],outcome [5],outcome [6],outcome [7],outcome [8],outcome [9],caspase-3 activation [10]
Cc1cc(O)c2c(c1)C(=O)c1cc(O)cc(O)c1C2=O,inactive,inactive,inactive,inactive,inactive,inactive,inactive,inactive,inactive,-8.76%
CS(=O)(=O)OCCCCOS(C)(=O)=O,inactive,inactive,inactive,inactive,inactive,inactive,inactive,inactive,inactive,-0.303% and 2.3%
CCCCC(CC)COC(=O)C(C#N)=C(c1ccccc1)c1ccccc1 (centres undefined),inactive,inactive,inactive,inactive,inactive,inactive,inactive,inactive,inactive,2.23%
CCc1nc(N)nc(N)c1-c1ccc(Cl)cc1,inactive,31.6 µM (active),inactive,inactive,inactive,inactive,inactive,inactive,inactive,101% (active)
c1ccc2[nH]c(-c3cscn3)nc2c1,inactive,inactive,inactive,inactive,inactive,inactive,inactive,inactive,inactive,-8.39%
NS(=O)(=O)c1cc(C(=O)O)c(NCc2ccco2)cc1Cl,inactive,inactive,inactive,inactive,inactive,inactive,inactive,inactive,,2.23%
Nc1ccc(S(N)(=O)=O)cc1,inactive,inactive,inactive,inactive,inactive,inactive,inactive,inactive,inactive,-1.76%
CN(C)c1ccc2nc3ccc(=[N+](C)C)cc-3sc2c1,inactive,inactive,inactive,inactive,inactive,inactive,inactive,inactive,inactive,-0.51%
CCCc1cc(=O)[nH]c(=S)[nH]1,inactive,inactive,inactive,inactive,inactive,inactive,inactive,inactive,inactive,1.8%
CC(=O)Nc1ccc(O)cc1,inactive,inactive,inactive,inactive,inactive,inactive,inactive,inactive,inactive,-1.09%
Cc1ccc(C)c(OCCCC(C)(C)C(=O)O)c1,inactive,inactive,inactive,inactive,inactive,inactive,inactive,inactive,inactive,-2.65%
COC(=O)[C@H](Cc1ccccc1)NC(=O)[C@@H](N)CC(=O)O (H-Asp-Phe-OMe),inactive,inactive,inactive,inactive,inactive,inactive,inactive,inactive,inactive,1.4%
COc1c2occc2cc2ccc(=O)oc12,inactive,inactive,inactive,inactive,inactive,inactive,inactive,inactive,inactive,2.24%

# From PubChem BioAssay (NCATS)
